Screens: PubChem BioAssay, National Center for Advancing Translational Sciences (NCATS)
This is one part of a sample in which hits are shown more often than they occur.
ERK EGF block: qHTS Assay for Inhibitors of the ERK Signaling Pathway using a Homogeneous Screening Assay; Stimulation with EGF | HEK293-V1b, EGF-stimulated phospho-ERK AlphaScreen | AID 1454, 2008 | Potency, µM (doses to about 11.5 µM), for inactives: top-dose activity change, negative = inhibition, hits mostly inhibitors | 0.41% of 130,000 active; active means well fitted inhibition curve with a large enough effect;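 further: plate controls were stimulated vehicle wells for no effect and unstimulated vehicle basal for full effect; nearly all actives have a fitted effect of over 55% in size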
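Phospho-ERK1/2 measured by AlphaScreen (SureFire) after 5 min 25 nM EGF stimulation of V1b-expressing HEK293 cells preincubated 30 min at 37C with titrated compounds; data scaled to DMSO and EGF controls, Hill-fitted AC50.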
Numbers without * were called inactive; [ ] = remark or other dose. Potency means the concentration at half of the fitted maximal effect.

For CC1O[C@@H](O[C@H]2C(Oc3cc(O)c4c(c3)OC(c3ccc(O)cc3)CC4=O)OC(CO)C(O)C2O)C(O)C(O)C1O (stereo not given in full) the results were ERK EGF block 12%.
CCOc1ccc(CNC(=O)CCCc2cn(C)c3ccccc23)cc1OC was read as ERK EGF block 1%.
CCC(=O)[C@@]1(C)[C@H](C)C[C@@H]2[C@@H]3CCC4=CC(=O)C=C[C@@]4(C)[C@H]3[C@H](O)C[C@]21C was read as ERK EGF block 4%[25.7 µM].
`NC(=O)c1cccnc1Nc1cccc(F)c1` gave ERK EGF block -4%.
`O=C(c1ccccc1)c1ccc2n1CC[C@H]2C(=O)O` gave ERK EGF block 14%[25.7 µM].
Screening CN(C)Cc1ccccc1-c1nc(N2CCOCC2)c2ccccc2n1 returned ERK EGF block 31%.
COC(=O)C1(C(C)=O)CC2=CC[C@@H]3C(=O)N(c4ccccc4)C(=O)[C@@H]3[C@@H]2Cc2ccccc2[C@@H]1C[N+](=O)[O-] (stereo not given in full) was read as ERK EGF block -15%.
CCN(CC)CCCNC1=C(Cl)C(=O)c2ccccc2C1=O was read as ERK EGF block -9%[57.5 µM].
Screening Cc1cc(N(C)C)ccc1N=Nc1ccc2ncccc2c1 returned ERK EGF block 20µM*.
Screening COc1ccc(N2CCC(CNC(=S)Nc3ccc(C)cc3C)C2)cc1 (stereo not given) returned ERK EGF block 14µM*.
`CC1=NN(c2ccccc2)C(=O)/C1=C\c1cc(C)n(-c2cccnc2)c1C` gave ERK EGF block -2%[57.5 µM].
COc1ccc(C(=O)N2CCC3(CCCN(C(=O)Nc4cccc(F)c4)C3)CC2)cc1 was read as ERK EGF block -1%.
Screening CCCCC/C=C\C/C=C\CCCCCCCC(=O)NCC(=O)O returned ERK EGF block 6%.
For O=C(c1ccc(-c2cccc(Cl)c2)o1)N1CCN(c2ccc([N+](=O)[O-])cc2)CC1 the results were ERK EGF block -2%.
O=C(CSc1nnc(-c2ccc(F)cc2)c2ccccc12)NCC1CCCO1 (stereo not given) was read as ERK EGF block -1%.
For COc1ccccc1/C=N\Nc1ccccc1[N+](=O)[O-] the results were ERK EGF block 10µM*.
For O=[N+]([O-])c1ccccc1/C=N\N1CCN(c2ccccc2)CC1 the results were ERK EGF block 22µM*.
CC(C)NC(=O)N1CC[C@@]2(CCCN(C(=O)c3cc(C(F)(F)F)cc(C(F)(F)F)c3)C2)C1 was read as ERK EGF block -6%.
`Cc1ccccc1NC(=S)NCC1CCN(C(C)c2ccccc2)C1` (stereo not given) gave ERK EGF block 8%[57.5 µM].
Nc1ccc(O)c2c1C(=O)c1ccccc1C2=O was read as ERK EGF block 29%.
Screening COCOc1cc(OC)ccc1C(=O)/C=C/c1cccc(C(F)(F)F)c1 returned ERK EGF block -11%.
Screening Nc1c[n+](N2CCOCC2)no1 returned ERK EGF block -14%.
Screening c1cncc(N=c2scc(-c3cccc4ccccc34)n2CCCn2ccnc2)c1 returned ERK EGF block 7%.
`COc1cc(COCC(O)CN2CCN(CCN3C(=O)c4cccc5cccc(c45)C3=O)CC2)cc(OC)c1OC` (stereo not given) gave ERK EGF block 5%.
`COc1cc2c(cc1OC)C1N(CC2)C(=O)CCC12C(=O)CCCC2=O` (stereo not given) gave ERK EGF block -17%.
Screening CN=C1N[C@H](c2ccccc2)N(c2ccccc2)S1 returned ERK EGF block -17%.
Screening COc1ccc(OC)c2c1C(=O)C(Cl)=C(Cl)C2=O returned ERK EGF block 28µM*.
`CCCCc1c2ccccc2nc2[nH]c3ccccc3c12` gave ERK EGF block 1%.
Screening CCN(CC)c1ccc(/C=N/NC(=O)c2ccc(O)cc2)cc1 returned ERK EGF block -2%.
`CCN(CC)CC(=O)Nc1cccc2c1C(=O)c1ccccc1C2=O` gave ERK EGF block -8%.
For N[C@@H](Cn1ccc(=O)n(Cc2ccccc2C(=O)O)c1=O)C(=O)O the results were ERK EGF block -6%.
Screening COC(=O)c1ccc(NC(=S)NN2CCCCC2c2cccnc2)cc1 (stereo not given) returned ERK EGF block 9%[57.5 µM].
Screening COc1ccc(CNC(=S)Nc2cc(OC)ccc2OC)cc1 returned ERK EGF block -2%.
`Cc1ccc(Nc2nc3ccccc3nc2Nc2c(C)n(C)n(-c3ccccc3)c2=O)cc1` gave ERK EGF block 8%.
Screening Cc1ccccc1Nc1nc(NCc2ccco2)c2ccccc2n1 returned ERK EGF block -2%.
`O=C(Nc1ccc(Cl)cc1)Nc1ccccc1Sc1ncc([N+](=O)[O-])s1` gave ERK EGF block -3%[57.5 µM].
COc1ccc(N)c2c1C(=O)c1ccccc1C2=O was read as ERK EGF block 20µM*.
Screening O=S(=O)(c1ccc(Cl)c(NC(=S)N/N=C/c2ccc(O)cc2)c1)N1CCOCC1 returned ERK EGF block 28µM*.
`CC(C)Oc1ccccc1/C=N/Nc1ccccc1[N+](=O)[O-]` gave ERK EGF block 13µM*.
For Fc1cccc(Nc2ncnc3[nH]ncc23)c1 the results were ERK EGF block 25µM*.
Cc1nc2ccc(S(=O)(=O)Nc3ccc(-c4nc5cccnc5s4)cc3)cc2s1 was read as ERK EGF block -11%.
Screening CN(C)c1ccc(C(=C2C=CC(=[N+](C)C)C=C2)c2ccc(N(C)C)cc2)cc1 returned ERK EGF block 13µM*.
`Cc1nnc(SCc2nc3scc(-c4ccccc4)c3c(=O)[nH]2)s1` gave ERK EGF block -5%[57.5 µM].
c1ccc2c(-n3ccnc3)nc(-c3ccoc3)nc2c1 was read as ERK EGF block 18%.
Screening C#CCCCCCCCCCCCc1ccco1 returned ERK EGF block 28%.
Screening Cc1ccc(N=c2c([N+](=O)[O-])nn(-c3ccc4c(c3)OCCO4)n2O)c(Cl)c1 returned ERK EGF block 5%.
Screening C[C@H]1COc2c(N3CCN(C)CC3)c(F)cc3c(=O)c(C(=O)NCc4ccco4)cn1c23 returned ERK EGF block 2%.
Screening CC1=NN(c2ccccc2)C(=O)C1c1ccccc1 (stereo not given) returned ERK EGF block -10%.
Screening COc1ncc2nc(C)c(=O)n(Cc3cccs3)c2n1 returned ERK EGF block 10%.
Screening COC(=O)c1ccc(C(NC(=O)c2ccco2)[C@]2(C)C[C@H]2C2CCCCC2)cc1 (stereo not given in full) returned ERK EGF block 7%.
`OC[C@H]1NC[C@H](O)[C@@H](O)[C@H]1O` gave ERK EGF block -2%.
For CCCOc1ccc(/C=N/Nc2cccc([N+](=O)[O-])c2)c(O)c1 the results were ERK EGF block 6%.
For COC(=O)C=P(c1ccccc1)(c1ccccc1)c1ccccc1 the results were ERK EGF block -3%.
